The values below come from the supplement of paper PMC6522484.

± gives the standard deviation of the averaged measurements.

In test [1] the test system is DLD1. In words: cell viability (CellTiter-Glo) relative to plate median (fraction of plate median); higher = more viable cells. As to conditions: 5 µM; treatment time 24 h; reporter: 7TFP. The essentials: (§1)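 Colorectal cancer cell lines stably carrying lentiviral TCF/Wnt firefly luciferase reporters (7TFP or TCF4/Wnt) were plated in 384-well plates and, 24 h later, given library compounds at a final 5 µM for 24 h. Firefly luciferase or CellTiterGlo luminescence was read on parallel plates with a Tecan F500 reader. Each well's signal was normalised to the plate median in webcellHTS2 (additive, without log transformation). Values are the mean of two independent replicates.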
Background: ATP-based viability assays read luminescence as a measure of living cells.

For test [2], the system named is HCT116. The description is as above. As to conditions: 5 µM; treatment time 24 h; reporter: TCF4/Wnt. The essentials:
as §1

Test [3] has as its system SW480. The description is as above. Conditions: 5 µM; treatment time 24 h; reporter: 7TFP. The method in brief:
as §1

Test [4] concerns DLD1. In words: TCF/Wnt firefly luciferase reporter signal relative to plate median (fraction of plate median); higher = higher Wnt reporter signal. Conditions: 5 µM; treatment time 24 h; reporter: 7TFP. The essentials: as §1
A general note: In a reporter assay the amount or activity of a reporter protein is the signal.

Test [5] concerns SW480. The test is described as above. As to conditions: 5 µM; treatment time 24 h; reporter: 7TFP. The method in brief: as §1

Consider `CC(C(=O)O)[C@H]1CCC2C3CC=C4C[C@@H](O)CC[C@]4(C)C3CC[C@@]21C` (stereo partly drawn) [3beta-HYDROXY-23,24-BISNORCHOL-5-ENIC ACID], for which the cell viability in test [1] was 1.09 ± 0.057; in test [2] it was 1.05 ± 0.071; in test [3], 0.999 ± 0.016. Further, the “TCF/Wnt firefly luciferase reporter signal” value in test [4] worked out at 1.01 ± 0.021; in test [5], 1.09 ± 0.028.
On to `CC(C)(Oc1ccc(CCNC(=O)c2ccc(Cl)cc2)cc1)C(=O)O`, for which the results for the cell viability in test [1], in test [2] and in test [3] were 1.05 ± 0.014, 1.06 ± 0.064 and 1 ± 0.069, respectively. The “TCF/Wnt firefly luciferase reporter signal” value came to 0.919 ± 0.016 in test [4] and 0.986 ± 0.02 in test [5].
As for `C[C@@H]1O[C@@H](O[C@H]2[C@H](O[C@H]3CC[C@@]4(C)[C@@H](CC[C@]5(C)[C@@H]4CC=C4[C@@H]6CC(C)(C)CC[C@]6(C(=O)O)CC[C@]45C)[C@]3(C)CO)OC[C@H](O)[C@@H]2O)[C@H](O)[C@H](O)[C@H]1O`, the cell viability stood at 1.04 ± 0.062 in test [1], 1.05 ± 0.1 in test [2] and 1.03 ± 0.098 in test [3]. Moreover, the “TCF/Wnt firefly luciferase reporter signal” value is 1.04 ± 0.014 in test [4] and 1.06 ± 0.064 in test [5].
`CO[C@@]1(NC(=O)C(C(=O)O)c2ccc(O)cc2)C(=O)N2C(C(=O)O)=C(CSc3nnnn3C)CO[C@@H]21` (stereo not given in full): the results for the cell viability in test [1], in test [2] and in test [3] were 1.06, 1.02 ± 0.021 and 1.07, respectively. Moreover, the “TCF/Wnt firefly luciferase reporter signal” value in test [4] amounted to 0.962 ± 0.097; in test [5], 1.06 ± 0.035.
With `CCN(CC)CCOC(=O)C1(C2CCCCC2)CCCCC1`, the cell viability turned out to be 0.98 ± 0.0014 in test [1], 1.02 ± 0.14 in test [2] and 1.045 ± 0.0071 in test [3]. The “TCF/Wnt firefly luciferase reporter signal” value in test [4] was 0.9375 ± 0.0078; in test [5], 1.045 ± 0.0071.
With `O=C1c2c(O)cccc2C([C@@H]2O[C@H](CO)[C@@H](O)[C@H](O)[C@H]2O)c2cc(CO)cc(O)c21` (stereo not given in full), the cell viability in test [1] turned out to be 1.05 ± 0.1; in test [2], 1.1 ± 0.078; in test [3], 1.015 ± 0.0071. Besides, the “TCF/Wnt firefly luciferase reporter signal” value amounted to 1.2 ± 0.021 in test [4] and 1.07 ± 0.05 in test [5].
The like results for `CC(C)OC(=O)C(C)(C)Oc1ccc(C(=O)c2ccc(Cl)cc2)cc1` were, in that order, 1.08 ± 0.071, 1.045 ± 0.0071, 1.04, 0.917 ± 0.14 and 0.939 ± 0.015.
For `O=C1N=C(O)NC1(c1ccccc1)c1ccccc1`, the cell viability in test [1] worked out at 1.06 ± 0.05; in test [2], 0.957 ± 0.015; in test [3], 1.005 ± 0.0071. Also, the “TCF/Wnt firefly luciferase reporter signal” value in test [4] and in test [5] was 1.08 ± 0.021 throughout.
Consider `CCCn1c(=O)c2[nH]c(C3CCCC3)nc2n(CCC)c1=O`, for which the cell viability stood at 0.998 ± 0.059 in test [1], 1.03 ± 0.047 in test [2] and 1.02 ± 0.037 in test [3]. Also, the figures for the “TCF/Wnt firefly luciferase reporter signal” value in test [4] and in test [5] were 1.04 ± 0.16 and 0.968 ± 0.073, respectively.
Regarding `C=C(C)[C@@H]1CC[C@]2(C(=O)O[C@@H]3O[C@H](CO[C@@H]4O[C@H](CO)[C@@H](O[C@@H]5O[C@@H](C)[C@H](O)[C@@H](O)[C@H]5O)[C@H](O)[C@H]4O)[C@@H](O)[C@H](O)[C@H]3O)CC[C@]3(C)[C@H](C[C@@H](O)[C@@H]4[C@@]5(C)[C@@H](CC(=O)O)OC(C)(C)[C@@H]5CC[C@]43C)[C@@H]12` [Isochiisanoside (6)], the figures for the cell viability in test [1], in test [2] and in test [3] were 0.92 ± 0.055, 0.934 ± 0.0028 and 0.915 ± 0.066, respectively. Moreover, the “TCF/Wnt firefly luciferase reporter signal” value in test [4] was determined as 0.953 ± 0.15; in test [5], 0.945 ± 0.0071.
On to `C=C(C)[C@@H]1CC[C@]2(C(=O)O)CC[C@]3(C)[C@H](C[C@H]4OC(=O)C[C@@H](O)[C@]5(C)[C@@H]4[C@@]3(C)CC[C@H]5C(=C)C)[C@@H]12` [Chiisanogenin (12)], for which the cell viability in test [1] is 0.9945 ± 0.00071; in test [2] it was 1.02 ± 0.12; in test [3], 0.968 ± 0.023. Moreover, the “TCF/Wnt firefly luciferase reporter signal” value in test [4] was 1.11 ± 0.028; in test [5] it was 1.12 ± 0.028.
With `CC(NCCc1ccc(O)cc1)C(O)c1ccc(O)cc1` (stereo not given), the cell viability was 0.914 ± 0.1 in test [1], 0.929 ± 0.1 in test [2] and 0.933 ± 0.056 in test [3]. The “TCF/Wnt firefly luciferase reporter signal” value in test [4] came out at 0.981 ± 0.07; in test [5], 0.913 ± 0.027.
On to `Cc1c(Nc2ncccc2C(=O)O)cccc1C(F)(F)F`, for which the cell viability in test [1] was found to be 0.977 ± 0.016; in test [2], 1.1 ± 0.11; in test [3] it was 1.04 ± 0.042. The “TCF/Wnt firefly luciferase reporter signal” value was found to be 1.11 ± 0.057 in test [4] and 0.948 ± 0.14 in test [5].
`CN1C(C(=O)Nc2ccccn2)=C(O)c2sccc2S1(=O)=O`: the values for the cell viability in test [1], in test [2] and in test [3] were 0.932 ± 0.03, 0.893 ± 0.011 and 0.9585 ± 0.00071, respectively. Further, the “TCF/Wnt firefly luciferase reporter signal” value in test [4] was 0.978 ± 0.073; in test [5] it was 1.09 ± 0.014.
`CCC1(C)CC(=O)NC1=O` (stereo not given): the figures for the cell viability in test [1], in test [2] and in test [3] were 0.932 ± 0.018, 1.09 ± 0.021 and 1 ± 0.022, respectively. The “TCF/Wnt firefly luciferase reporter signal” value in test [4] worked out at 1.15 ± 0.11; in test [5], 0.865 ± 0.0092.
With `CC(=O)[C@H]1CC[C@H]2[C@@H]3C[C@H](C)C4=CC(=O)CC[C@]4(C)[C@H]3[C@@H](O)C[C@]12C`, the cell viability turned out to be 0.979 ± 0.12 in test [1], 0.981 ± 0.042 in test [2] and 0.958 ± 0.029 in test [3]. Moreover, the “TCF/Wnt firefly luciferase reporter signal” value amounted to 1.01 ± 0.069 in test [4] and 1 ± 0.022 in test [5].
With `CC(=O)O[C@H]1CC[C@]2(C)[C@H]3CC[C@]4(C)C(=CC[C@@]5(C(=O)O)CCC(C)(C)C[C@H]54)[C@]3(C)CC[C@H]2C1(C)C` [3-Acetylaleuritolic acid], the values for the cell viability in test [1], in test [2] and in test [3] were 1.01 ± 0.11, 1.04 ± 0.11 and 1.01 ± 0.044, respectively. For the same compound, the “TCF/Wnt firefly luciferase reporter signal” value was found to be 0.879 ± 0.0085 in test [4] and 1.02 ± 0.06 in test [5].
As to `FC(F)(F)COCC(F)(F)F`, the cell viability stood at 0.944 ± 0.047 in test [1], 0.922 ± 0.041 in test [2] and 0.99 ± 0.029 in test [3]. Besides, the “TCF/Wnt firefly luciferase reporter signal” value is 0.762 ± 0.016 in test [4] and 0.825 ± 0.1 in test [5].
`CC(C)=CCc1c(O)cc2occ(-c3ccc4c(c3)OCO4)c(=O)c2c1O`: the cell viability in test [1] worked out at 1 ± 0.12; in test [2] it was 1.05 ± 0.071; in test [3], 0.972 ± 0.018. Also, the “TCF/Wnt firefly luciferase reporter signal” value turned out to be 1.02 ± 0.1 in test [4] and 0.902 ± 0.45 in test [5].
For `CCOC(N)=O`, the cell viability in test [1] was 1.01 ± 0.021; in test [2], 1.04 ± 0.16; in test [3], 0.949 ± 0.018. Also, the results for the “TCF/Wnt firefly luciferase reporter signal” value in test [4] and in test [5] were 1.035 ± 0.0071 and 0.982 ± 0.054, respectively.
`COc1cc(N)c(Cl)cc1C(=O)NC1CCN(Cc2ccccc2)CC1`: the cell viability stood at 0.971 ± 0.026 in test [1], 0.883 ± 0.041 in test [2] and 0.975 ± 0.0071 in test [3]. The “TCF/Wnt firefly luciferase reporter signal” value was 0.8815 ± 0.0021 in test [4] and 0.998 ± 0.017 in test [5].
In the case of `CC(=O)O[C@@H]1CO[C@H]2O[C@H]3[C@@H](C(C=O)=C[C@H](O)[C@@H]4C5=C(C(C)C)CC[C@]5(C)CC[C@@]34C)[C@@]2(O)C1=O` [Striatal B], the cell viability was 1 ± 0.17 in test [1], 0.89 ± 0.16 in test [2] and 1.05 ± 0.021 in test [3]. Besides, the entries for the “TCF/Wnt firefly luciferase reporter signal” value in test [4] and in test [5] were 1 ± 0.16 and 1.025 ± 0.0071, respectively.
`COc1ccc(/C=C/C(=O)c2ccc(O)cc2O)cc1OC`: the cell viability stood at 0.955 ± 0.046 in test [1], 1.04 ± 0.035 in test [2] and 1.08 ± 0.042 in test [3]. For the same compound, the “TCF/Wnt firefly luciferase reporter signal” value in test [4] was 1.03; in test [5], 0.986 ± 0.062.
Take `CC(=O)Oc1cccc(O)c1`: the cell viability was 1.01 ± 0.095 in test [1], 1.06 ± 0.042 in test [2] and 1.07 ± 0.021 in test [3]. In addition, the figures for the “TCF/Wnt firefly luciferase reporter signal” value in test [4] and in test [5] were 0.952 ± 0.097 and 1.05 ± 0.028, respectively.
Take `NS(=O)(=O)c1cc(C(=O)O)c(NCc2ccco2)cc1Cl`: the cell viability in test [1] was determined as 0.993 ± 0.0099; in test [2], 1.04; in test [3] it was 1.09 ± 0.042. Also, the “TCF/Wnt firefly luciferase reporter signal” value in test [4] was determined as 1.095 ± 0.0071; in test [5] it was 1.13 ± 0.057.
Take `CN1CCN(CCCN2c3ccccc3Sc3ccc(C(F)(F)F)cc32)CC1`: the cell viability stood at 0.999 ± 0.0014 in test [1], 1.08 ± 0.13 in test [2] and 1.09 ± 0.028 in test [3]. In addition, the “TCF/Wnt firefly luciferase reporter signal” value in test [4] was determined as 1.21 ± 0.17; in test [5], 1.05 ± 0.14.
The like results for `CCCCN1CCCCC1C(=O)Nc1c(C)cccc1C` (stereo not given) were, in that order, 1.02 ± 0.055, 0.949 ± 0.071, 1.06 ± 0.042, 0.901 ± 0.081 and 0.887 ± 0.047.
Consider `COC(=O)[C@H]1[C@H]2C[C@H]3c4[nH]c5cc(OC)ccc5c4CCN3C[C@H]2C[C@@H](OC(=O)c2cc(OC)c(OC)c(OC)c2)[C@@H]1OC`, for which the cell viability in test [1] was 0.96 ± 0.057; in test [2] it was 1 ± 0.11; in test [3] it was 0.905 ± 0.011. Further, the “TCF/Wnt firefly luciferase reporter signal” value in test [4] stood at 1.18; in test [5], 0.9565 ± 0.0021.
With `CC1(C)C(O[C@@H]2OC[C@@H](O)[C@H](O)[C@H]2O)CC[C@]23CC24CC[C@]2(C)[C@@H]([C@@]5(C)CC[C@@H](C(C)(C)O)O5)[C@H](O)C[C@@]2(C)C4C[C@@H](O[C@@H]2O[C@H](CO)[C@@H](O)[C@H](O)[C@H]2O)C13` (stereo not given in full), the cell viability in test [1] was determined as 0.987 ± 0.033; in test [2], 0.961 ± 0.016; in test [3] it was 0.9815 ± 0.0064. The entries for the “TCF/Wnt firefly luciferase reporter signal” value in test [4] and in test [5] were 1 ± 0.011 and 1.075 ± 0.0071, respectively.
